Experimental data reported in PubChem BioAssay AID2517 (National Center for Advancing Translational Sciences (NCATS), 2010).
Screen size: about 350,000 compounds; about 1,200 (0.34%) were called active. Not shown: some 3% with an inconclusive outcome. The sample holds actives, similar compounds and a random draw of the others, so the mix is not that of the screen. Values without a mark were called inactive. Calls follow the shape of the dose curve; as a rule, active = well fitted inhibition curve with a large enough effect; inconclusive = small, poorly fitted or top-dose-only effect; inactive = no such curve, though single readings can be large or run the other way.
Also: nearly all actives have a fitted effect of over 55% in size.
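For activity change, negative = inhibition in this document: plate controls were vehicle for no effect and reference inhibitor for full effect.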
Potency is read from the fitted curve at half-maximal effect.

These compounds were tested against DNA repair nuclease/redox regulator APEX1 (Homo sapiens) (UniProt P27695) (assay: qHTS Assay for Inhibitors of the Human Apurinic/apyrimidinic Endonuclease 1 (APE1)). Conditions: recombinant APE1, TAMRA/BHQ-2 abasic DNA cleavage fluorescence; activity change, negative = inhibition: at 65.8 µM (top of the series).
DNA repair nuclease/redox regulator APEX1 (Homo sapiens), sequence (P27695 whole entry, looked up): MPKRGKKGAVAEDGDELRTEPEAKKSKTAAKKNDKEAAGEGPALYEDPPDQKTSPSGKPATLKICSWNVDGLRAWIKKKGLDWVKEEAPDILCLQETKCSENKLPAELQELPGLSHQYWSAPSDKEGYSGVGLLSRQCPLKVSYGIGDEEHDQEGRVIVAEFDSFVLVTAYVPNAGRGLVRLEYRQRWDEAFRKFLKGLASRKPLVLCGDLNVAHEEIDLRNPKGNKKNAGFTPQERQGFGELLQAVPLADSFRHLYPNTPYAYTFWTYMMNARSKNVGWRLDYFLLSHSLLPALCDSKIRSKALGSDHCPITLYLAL
Summary of the method: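 APE1 at 0.75 nM preincubated 15 min at room temperature with compound. Reaction then started with 50 nM double-stranded THF-abasic substrate labelled with TAMRA/BHQ-2, and 525/598 nm fluorescence read kinetically. Activity taken as third-minus-first read difference, normalized to DMSO and NSC13755 controls.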
With `Cc1ccccc1OCCC(=O)OCC(=O)NC(C)c1ccccc1` (configuration not stated) the “activity change, negative = inhibition” value was 0.618%. In the case of `O=C1CSc2ccc(C(=O)NCc3ccccn3)cc2N1`, the “activity change, negative = inhibition” value is reported as 6.27%. For `Cc1ccc(OCCCC(=O)NC(C)c2ccccc2)c(C)c1` (configuration not stated), the “activity change, negative = inhibition” value was 0.614%. With `CCCCCCCC/C=C\CCCCCCCC(=O)NCC(=O)O` the “activity change, negative = inhibition” value was 4.31%. For `O=C(CCNC(=O)c1ccccc1)NN=Cc1ccc(Br)o1`, the Potency was 15 µM (active). `Cc1nn(CC(=O)Nc2ccc3c(c2)OCO3)c(C)c1[N+](=O)[O-]` was tested, and the “activity change, negative = inhibition” value was 2.88%. `NC(=O)c1sc(-c2ccsc2)cc1N` was tested, and the “activity change, negative = inhibition” value was 1.82%. For `CCOC(=O)C1=NO[C@@]2(C=C(Br)C(=O)[C@H]3O[C@H]32)C1`, the Potency was 7.94 µM (active). For `CC(C)(C)OC(=O)C[C@@H]1C/C=C\C[C@@H](CC(=O)N(CCO)Cc2ccccc2)C(=O)N[C@H](Cc2ccccc2)COC1=O`, the “activity change, negative = inhibition” value was -32.1%. In the case of `CC(C)=CCN1CCC2(CCc3ccccc32)CC1`, the “activity change, negative = inhibition” value is reported as -0.233%. In the case of `COc1cccc(/C=C2/SC(=S)N(CC(=O)NC3C=CS(=O)(=O)C3)C2=O)c1` (configuration not stated), the “activity change, negative = inhibition” value is reported as 37.3%. `Cc1cccc(-c2cc(=O)c3cc(C)ccc3o2)c1` was tested, and the “activity change, negative = inhibition” value was -8.53%. `CC(=O)CC(C)C` was tested, and the “activity change, negative = inhibition” value was -0.561%. In the case of `O=c1nc2s/c(=C\c3ccco3)c(=O)n2nc1Cc1ccccc1`, the Potency is reported as 4.47 µM (active). `S=C(NCCCc1cnc[nH]1)NCCCN(Cc1ccc(Cl)c(Cl)c1)c1ccc(Br)cn1` was tested, and the “activity change, negative = inhibition” value was -1.31%. `CC/C=C\C/C=C\C/C=C\C/C=C\C/C=C\C/C=C\CCC(=O)NC(C)C(=O)O` (configuration not stated) was tested, and the “activity change, negative = inhibition” value was -0.719%. In the case of `COc1ccc(/C=C/NC(=O)c2ccc(OC)cc2)cc1`, the activity change, negative = inhibition is reported as 3.93% [at 12.4 µM]. In the case of `O=C(Nc1ccccc1)/C(=C\c1ccco1)NC(=O)c1ccco1`, the “activity change, negative = inhibition” value is reported as 39.5%. With `CCCCCCCC[C@@H](O)/C=C/C=C/C=C\[C@@H](O)CCCC(=O)O` the “activity change, negative = inhibition” value was -7.47%. For `CC(C)C(=O)Nc1c(O)c2ccccc2[nH]c1=O`, the “activity change, negative = inhibition” value was -2.89%. For `O=C(Nc1nc(-c2ccco2)c(-c2ccco2)s1)c1ccco1`, the “activity change, negative = inhibition” value was 11.9%. With `COc1ccccc1NC(=O)CSc1nc2sc3c(c2c(=O)n1-c1ccccc1)CCN(C)C3` the “activity change, negative = inhibition” value was 34.8%. `O=C(c1ccncc1)N1CCC2(CCN(Cc3cc(C(F)(F)F)cc(C(F)(F)F)c3)CC2)CC1` was tested, and the “activity change, negative = inhibition” value was 2.27%. For `CCCn1c(-c2ccc(F)cc2)nc2c(NC3CCN(Cc4ccccc4)C3)nc(C)nc21` (configuration not stated), the “activity change, negative = inhibition” value was 7.5%. For `COC(=O)C/C=C/[C@@H](C)[C@H](NC(=O)OCC(Cl)(Cl)Cl)c1ccccc1`, the “activity change, negative = inhibition” value was 3.41%. `COc1ccc(-c2nc3c(c4c2C[C@H](c2ccccc2)OC4)CN(C(=O)c2cccnc2)CC3)c(C)c1` showed an activity change, negative = inhibition of -2.55% [at 12.4 µM]. With `O=C(c1cc(-c2ccco2)nc2ccccc12)N(Cc1nnc(-c2ccc(Cl)cc2)o1)C1CC1` the “activity change, negative = inhibition” value was -25.3%.
